# Assay outcomes (PubChem)
# SW480 rerep = induces DNA re-replication in SW480 colon adenocarcinoma cells; actives 1.8% (n = 340,000); AID 624297; Potency, µM (titrated, usually from 46.1 µM), actives largely listed as activators; SW480 DNA re-replication, Hoechst DNA content imaging, 48 h; also: nearly all actives have a fitted effect of over 55% in size
#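 250 cells/well; 23 nL cpd via pin tool; 48 hr, 37 C, 5% CO2; Hoechst 40 min; imager read of total nuclear intensity, ex 405/em 500-530 nm.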
# MCF10A rereplic = induces DNA re-replication in MCF 10a normal breast cells; Potency, µM (doses to about 46.1 µM), most hits filed as activators; MCF 10A DNA re-replication, Hoechst nuclear intensity, 48 h; actives 2.9% (n = 350,000); also: nearly all actives have a fitted effect of over 50% in size
# AT treatment = potential ataxia-telangiectasia treatments restoring KAP-1 phosphorylation. F2112 A-T fibroblasts, KAP-1 phosphorylation AlphaLISA; neocarzinostatin DNA damage 30 min before lysis. Potency, µM (doses to about 57.5 µM), most hits filed as activators. actives 0.19% (n = 320,000). AID 485349; also: nearly all actives have a fitted effect of over 45% in size
#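 hTERT-immortalized A-T patient fibroblasts (F2112), 500 cells/well in OPTI-MEM, 1% FBS, got compounds for 60 min, then NCS for 30 min at 37C. Lysates were then assayed for phospho-KAP-1 by AlphaLISA (anti-pKAP1 donor, anti-KAP1 acceptor beads), 6 hr at 25C.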
# ELG1 DNA repair = inhibitors of ELG1-dependent DNA repair in HEK293T cells; HEK293T ELG1-luciferase reporter, luminescence, 16 h; DNA damage induced by 5-fluorouridine; Potency, µM (doses to about 46.1 µM), most hits filed as inhibitors; actives 2.3% (n = 330,000); also: nearly all actives have a fitted effect of over 55% in size
#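 Reporter activity after DNA damage by 5-fluorouridine is monitored. Compound-treated cells incubate 16 hr at 37 °C, then ONE-Glo is added for 30 min before luminescence reading.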
# p53 reactivator = restores transcriptional activity of mutant p53; actives 0.063% (n = 320,000); AID 504706; H1299 p53-A138V BP100-luciferase reporter, luminescence, 24 h; Potency, µM (highest dose often 92.2 µM), usual class: activators; also: nearly all actives have a fitted effect of over 45% in size
#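 p53-null H1299 cells stably carrying temperature-sensitive p53-A138V and a BP100-luciferase reporter were pinned with compounds (4-point, 1:5 series) and held 24 hrs at 37 deg C. Luminescence was read 10 min after detection reagent.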
# ELG1 genotoxic = induces genotoxicity in HEK293T cells with luciferase-tagged ELG1. actives 1.3% (n = 330,000). Potency, µM (titrated, usually from 46 µM), usual class: activators. HEK293T ELG1-luciferase reporter, luminescence, 16 h; also: nearly all actives have a fitted effect of over 60% in size
#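 After overnight (16 hr) compound treatment at 37 °C, ELG1-luciferase HEK293T cells were lysed with ONE-Glo; luminescence quantified 30 min later at room temperature.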
# A number is an active result; n = inactive; u = inconclusive; x = not tested or not shown; [ ] = dose if it differs, or a comment. Sampled rows, rich in hits. Any-hit rate of the full collection: about 7.1%. Calls follow the shape of the dose curve; as a rule, active = well fitted curve in the direction sought with a large enough effect; inconclusive = small, poorly fitted or top-dose-only effect, or another doubt; inactive = no such curve, though single readings can be large; an effect the other way counts as inactive or inconclusive.
SMILES,SW480 rerep,MCF10A rereplic,AT treatment,ELG1 DNA repair,p53 reactivator,ELG1 genotoxic
CCOC(=O)C1=C(c2ccccc2)N=c2s/c(=C\c3cccc(O)c3)c(=O)n2C1c1cccs1 (configuration not stated),u,u,n,n,n,n
CCOc1ccc2nc(N3C(=O)CNC3=S)sc2c1,u,u,n,u,u,21µM
Cc1c(C(=O)Oc2cccc3ccccc23)cnn1-c1ccccc1,n,n,n,u,u,8.9µM
COc1ccccc1C1CCN(Cc2ccc(Cl)c(Cl)c2)CC1,n,u,25µM,n,n,n
O=C(NC(=S)Nc1ccc(N2CCOCC2)c(Cl)c1)c1cccs1,n,n,n,n,n,n
Cc1cccc(-c2nn(-c3ccccc3)cc2C(=O)Nc2cccc(S(=O)(=O)NC3=NCCC3)c2)c1,n,n,n,u,n,n
c1ccc(-c2nc(-c3cccnc3)n[nH]2)cc1,x,x,n,u,n,n
CC(C)(C)NC(=O)CSc1ccc(S(=O)(=O)N2CCOCC2)cn1,n,n,n,n,n,n
Cc1occc1-c1nc(-c2ccccn2)no1,n,u,n,u,n,u
O=C(N/N=C/c1ccccc1)c1[nH]ncc1Br,n,n,n,u,n,15µM
CN=C1S/C(=C\c2ccc(O)c(Br)c2)C(=O)N1C,n,u,u,u,n,n
CN(C(=O)C1CC1)C1CCS(=O)(=O)C1 (configuration not stated),n,n,n,n,n,n
CC(C)Oc1cc(C(=O)NC2CCCCC2)c2ccccc2n1,n,n,n,n,n,n
COc1ccc(-c2cn(Cc3ccc(C(N)=O)cc3)c(-c3ccncc3)n2)cc1,n,u,n,u,u,u
Cc1ccc(Nc2cc(C)nc(N3CCOCC3)n2)cc1,n,n,n,u,n,n
COc1ccc(Nc2cc(C)nc(NCc3ccccc3)n2)cc1,n,n,n,18µM,n,n
CCCCCC(=O)Nc1ccc(N2CCN(CC)CC2)c(Cl)c1,n,u,n,u,u,18µM
CCOC(=O)c1c(NC(=O)/C=C\C(=O)O)sc(C)c1-c1ccccc1,u,21µM,n,n,n,n
Cc1oc(-c2ccccc2)nc1CS(=O)CC(=O)NC1CCCC1 (configuration not stated),n,n,n,n,n,n
Cc1cc(N2CCN(C(=O)c3ccco3)CC2)n2nc(-c3cccc(Cl)c3)cc2n1,n,u,n,13µM,n,n
CCc1c(C)c2ccc(OCC(=O)NCC3CCC(C(=O)O)CC3)cc2oc1=O (configuration not stated),n,n,n,n,x,n
O=C(Cn1cnc2c(NCc3ccccc3)ncnc21)N1CCN(c2ccccn2)CC1,n,n,n,n,n,n
Cc1cc(C)cc(NC(=O)C(=O)NCCCN2CCCC2=O)c1,n,u,n,u,n,13µM
O=C(Nc1ccc(F)c(Cl)c1)C1CCN(c2ncnc3c2nc2n3CCCCC2)CC1,u,n,n,7.3µM,n,n[9.26 µM]
CCCCn1c(O)c(/C=C2\C=NN=C2c2ccccc2)sc1=S,u,10µM,u,n,n,n
CCCn1c(=O)c(C(=O)NCCc2ccc(OC)cc2)c(O)c2ccccc21,n,u,n,n,n,n
C=CCN1C=CC(=C/C=C(/C#N)C(=O)OCC)C=C1,n,n,n,u,u,7.3µM
